Results reported in article PMC4552634, “A New Set of Chemical Starting Points with Plasmodium falciparum Transmission-Blocking Potential for Antimalarial Drug Discovery” (PLoS ONE, 2015).
Screen size: about 13,000 compounds; about 3,200 (25%) showed an effect of 50% or more. Some of the results follow.

These compounds were tested on P. falciparum stage V gametocytes. Settings: 48 h, 5 µM; inhibitor.
Design: BacTiter-Glo ATP luminescence viability of purified stage V gametocytes in 384-well plates, per cent inhibition versus DMSO

Row | SMILES | % Inhibition [%]
1 | OCC1CCN(Cc2cccc(-c3cccc(-c4nc5ccc(C(F)(F)F)cc5[nH]4)c3)c2)CC1 [TCMDC-133129] | 41.06
2 | COc1ccc(C2C(C(=O)Nc3ccc(C)c(F)c3)c3cc(OC)c(OC)cc3C(=O)N2C)cc1 (stereo not drawn) [TCMDC-123594] | -36.5
3 | CNC(=O)NC1CCN(Cc2c(-c3cccs3)nc3ccccc3c2C(=O)N[C@@H](C)C2CCCCC2)CC1 [TCMDC-141689] | 58
4 | CCc1ccc(N2C(=O)C3C(Cc4ccc(OC(C)(C)C)cc4)NC4(C(=O)N(Cc5ccccc5)c5ccc(F)cc54)C3C2=O)cc1 (stereo not shown) [TCMDC-139770] | 11.03
5 | Cl.c1ccc(CN2CCN(CCNc3c4ccccc4nc4ccccc34)CC2)cc1 [TCMDC-137571] | 58.89
6 | CCCCOc1c(CCNCCCCNCCc2cc(OC)c3ccccc3c2OCCCC)cc(OC)c2ccccc12 [TCMDC-137848] | 124.7
7 | CCC(C(C)C)n1ccc2c3c(N)nc(N)nc3ccc21 (stereo not drawn) [TCMDC-137872] | 10.31
8 | Nc1ccc2c(N)c3ccccc3nc2c1 [TCMDC-132034] | 26.54
9 | COc1ccc(CNC2Cc3ccccc3C2)cc1-c1cccc(S(=O)(=O)NCCN2CCCC2)c1 [TCMDC-132269] | 112.5
10 | CCN(CC)CCCNc1nccc(N(C)c2ccc(NC(=O)Nc3cc(C(F)(F)F)ccc3F)cc2)n1 [TCMDC-141634] | 97.67
11 | COc1ccc(O)c(C(=O)c2cc(C(=O)NCCc3ccccc3)c(=O)n(CCc3ccccc3)c2)c1 [TCMDC-125435] | -12.88
12 | Cc1ccc(-c2ccc3c(c2)C=C(C(=O)NC2CCN(CCNC(=O)c4cccs4)CC2)CCC3)cc1 [TCMDC-141949] | -0.2388
13 | CCN(CC)CCN1C(=O)c2oc3ccc(Cl)cc3c(=O)c2C1c1ccc(SC)cc1 (stereo not shown) [TCMDC-124623] | 3.621
14 | CCCNCc1ccc(-c2ccc(CN(Cc3cnc(C)cn3)C(=O)c3nn(-c4ccccc4)nc3C)cc2)nc1 [TCMDC-141548] | 27.98
15 | COc1cc(Cc2cnc(N)nc2N)cc(OCCCC#N)c1OC [TCMDC-138040] | -4.212
16 | COc1ccc(Oc2cnc(N)nc2N)c(C(C)C)c1 [TCMDC-132471] | -12.02
17 | O=c1c2ccc(Sc3ccccn3)cc2n(-c2ccccc2)c2cc(Sc3ccccn3)ccc12 [TCMDC-137528] | 7.065
18 | COc1cc2nc(NCCCOC(C)C)n3nc(-c4ccccc4)nc3c2cc1OC [TCMDC-124450] | 5.714
19 | CN(C)c1ccc(-c2csc(C(=O)NCC3CCN(CC4CCCCC4)C3)c2)cc1.O=C(O)C(F)(F)F (stereo not drawn) [TCMDC-134424] | 97.4
20 | NC1CCN(CCc2ccc(NS(=O)(=O)c3ccc(-c4ccccc4)cc3)cc2)CC1 [TCMDC-134085] | 111.6
21 | CCCN(Cc1nnc(-c2cccs2)o1)C(=O)C1COc2ccccc2O1 (stereo not shown) [TCMDC-125333] | 18.28
22 | O=C(NCCCc1ccccc1)c1csc(C2CCCN(C(=O)c3ccc(O)c(-c4ccccc4)c3)C2)n1 (stereo not drawn) [TCMDC-140153] | -2.163

Row | SMILES | % Inhibition [%]
23 | C[C@@H](Oc1cc(-n2cnc3ccc(NC(=O)CCN4CCCCC4)cc32)sc1C(N)=O)c1ccccc1Cl [TCMDC-135971] | 64.1
24 | COc1ccc(NS(=O)(=O)c2cccc(C(=O)Nc3ccc(C(F)(F)F)cc3)c2)cc1N1CCN(CC(C)C)CC1 [TCMDC-141780] | -61.2
25 | Cc1cc(Nc2ccc(Cl)cc2)n2nc(C(F)(F)F)nc2n1 [TCMDC-123826] | -17.3
26 | CCCCC(=O)Nc1nonc1-c1ccc(OCC)c(OCC)c1 [TCMDC-125071] | 74.8
27 | O=C(NCCc1ccccc1)N(Cc1ccc(-c2cccc(CN3CCNCC3)c2)cc1)C1CCN(Cc2ccccc2)CC1 [TCMDC-139635] | 105.4
28 | Cc1cccc(N2C(N)=NC(N)=NC2(C)C)c1C [TCMDC-137926] | 11.29
29 | CCCc1ccc(S(=O)(=O)Nc2ccc3c(c2)CCC3)cc1 [TCMDC-125822] | 10.44
30 | N#Cc1cc(C(=O)c2cc(Cl)ccc2O)cn(-c2cc(Cl)cc(Cl)c2)c1=O [TCMDC-125188] | -6.306
31 | CC(C)C[C@H](NC(=O)c1cc2ccccc2s1)C(=O)N[C@H]1CCN(Cc2ccc(OCCCN(C)C)c(Cl)c2)C1 [TCMDC-140291] | 44.54
32 | Nc1ccn([C@@H]2O[C@H](COC(c3ccccc3)(c3ccccc3)c3ccccc3)[C@@H](O)[C@@H]2O)c(=O)n1 [TCMDC-131864] | 13.5
33 | Cc1nc2ccc(-c3nc4ccc(N)cc4[nH]3)cc2[nH]1 [TCMDC-123723] | -56.67
34 | CCc1c(C(=O)NC2CCC(N3CCC(c4ccccc4C)CC3)CC2)[nH]c2ccc(Br)cc12 (stereo not shown) [TCMDC-133530] | -72.63
35 | Oc1ccc(-c2ccccc2)cc1CN1CCCCCC1 [TCMDC-124203] | 12.06
36 | Oc1ccc(-c2ccccc2)cc1CNC1CCCCC1 [TCMDC-137603] | -11.44
37 | O=C(N1CCN(c2ccc(C(F)(F)F)cc2[N+](=O)[O-])CC1)C(Cl)(Cl)Cl [TCMDC-124371] | -2.22
38 | CCN(CC)CCN(Cc1ccc(-c2ccc(C(F)(F)F)cc2)nc1)C(=O)Cn1cc(Cc2cnn(C)c2)c(=O)n2nc(-c3ccccc3)cc12 [TCMDC-140691] | 119
39 | Cc1nn(C)cc1C(C)Nc1nncc(-c2ccc(C(F)(F)F)cc2)n1 (stereo not shown) [TCMDC-124694] | -19.2
40 | Cc1cc(Nc2nc(NCc3cccnc3)nc3ccccc23)n[nH]1 [TCMDC-135161] | 33.23
41 | CC(C)(C)OC(=O)NCc1ccc(Nc2nnc(-c3ccc(OCC(=O)NCc4ccc(C(C)(C)C)cc4)c([N+](=O)[O-])c3)o2)cc1 [TCMDC-134991] | 114.3
42 | Cc1cccc(Nc2nccc(NCC(O)c3cccc(C(F)(F)F)c3)n2)c1 (stereo not drawn) [TCMDC-136582] | 10
43 | COc1ccc(NC(=O)C2c3ccccc3C(=O)N(C3CCCC3)C2c2cccs2)cc1OC (stereo not shown) [TCMDC-124695] | 88.1
